High-throughput results from PubChem BioAssay.
This is a sample that favours compounds with a hit; in the whole collection about 5.8% have one here.
PINK1 expr mod: modulators of PINK1 expression; PINK1 immunofluorescence, high-content cytometry, 24 h; Potency, µM (titrated, usually from 76.6 µM), actives largely listed as activators; 410,000 tested, 0.2% active; active = well fitted activation curve with a large enough effect; inconclusive = small, poorly fitted or top-dose-only effect; cell line not stated here; also: nearly all actives have a fitted effect of over 65% in size
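Measures PINK1 amount and localization on or inside mitochondria by immunofluorescence. Stable cells get compounds at 5 concentrations for 24 hours before fixation and staining; CCCP controls included.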
SW480 rerep: DNA re-replication induction in SW480 cells. SW480 DNA re-replication, Hoechst DNA content imaging, 48 h. Potency, µM (top dose mostly 46.1 µM), actives largely listed as activators. 340,000 tested, 1.8% active; also: nearly all actives have a fitted effect of over 55% in size
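Compounds, transferred as 23 nL by pin tool, were incubated with cells for 48 hr; DNA content per nucleus was then quantified by Hoechst staining and fluorescence plate imaging.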
MCF10A rerep: DNA re-replication induction in MCF 10a cells. MCF 10A DNA re-replication, Hoechst nuclear intensity, 48 h. Potency, µM (titrated, usually from 46.1 µM), usual class: activators. 350,000 tested, 2.9% active; also: nearly all actives have a fitted effect of over 50% in size
12-LOX inh: blocks human arachidonate 12S-lipoxygenase | AID 1671190 | P18054 | 580,000 tested, 1.1% active | Potency, µM (doses to about 108 µM), most hits filed as inhibitors | purified 12hLO, xylenol orange hydroperoxide absorbance
Target sequence (P18054 whole entry, looked up): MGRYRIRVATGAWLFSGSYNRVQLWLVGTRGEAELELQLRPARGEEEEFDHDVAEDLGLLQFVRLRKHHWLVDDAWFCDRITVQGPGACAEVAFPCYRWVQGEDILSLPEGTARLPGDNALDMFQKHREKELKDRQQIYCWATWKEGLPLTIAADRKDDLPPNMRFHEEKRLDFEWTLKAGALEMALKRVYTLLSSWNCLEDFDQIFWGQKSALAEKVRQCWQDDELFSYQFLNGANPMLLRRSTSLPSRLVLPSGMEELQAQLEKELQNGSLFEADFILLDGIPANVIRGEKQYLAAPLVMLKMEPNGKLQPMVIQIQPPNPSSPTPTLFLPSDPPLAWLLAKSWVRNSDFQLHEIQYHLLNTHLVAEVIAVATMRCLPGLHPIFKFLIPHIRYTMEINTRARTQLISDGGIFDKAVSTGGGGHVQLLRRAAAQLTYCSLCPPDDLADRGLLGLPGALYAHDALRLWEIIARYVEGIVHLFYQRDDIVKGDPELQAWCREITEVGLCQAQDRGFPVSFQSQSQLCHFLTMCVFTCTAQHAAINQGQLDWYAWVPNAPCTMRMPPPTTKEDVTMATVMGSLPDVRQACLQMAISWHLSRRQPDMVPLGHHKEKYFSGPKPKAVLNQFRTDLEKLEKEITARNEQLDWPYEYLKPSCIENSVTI
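Purified human 12hLO (150 nM final) in 25 mM Hepes, 0.01% Triton X-100, pH 7.0 was preincubated 15 min at room temperature with compound. Then 40 uM arachidonic acid was added, 30 min. Hydroperoxide was read by Fe-XO absorbance ratio 573/405 nm.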
KB-V1 cytotox: kills drug-selected multidrug resistant KB-V1 cells; KB-V1 MDR cells viability, CellTiter-Glo, 72 h; Potency, µM (top dose mostly 46.1 µM), usual class: cytotoxic; 400,000 tested, 3.4% active; also: nearly all actives have a fitted effect of over 60% in size
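Readout: CellTiter-Glo luminescence, 10 min after addition. Cells: KB-V1 MDR subline, 72 h at 37 degrees C with compound. Analysis: corrected, normalized data fitted to concentration-effect curves.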
KB-3-1 tox: kills parental KB-3-1 adenocarcinoma cells; KB-3-1 viability, CellTiter-Glo ATP luminescence, 72 h; Potency, µM (highest dose often 46.1 µM), hits mostly cytotoxic; 400,000 tested, 1.4% active; AID 1347075; also: nearly all actives have a fitted effect of over 60% in size
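Viability of parental KB-3-1 cells, measured by CellTiter-Glo luminescence, followed a 72 h incubation at 37 °C with pinned compounds in phenol-red-free DMEM containing 10% FBS.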
Numbers stand for hits; 0 = inactive; ? = inconclusive; - = no result given. Unless noted, calls follow the shape of the dose curve; as a rule, active = well fitted curve in the direction sought with a large enough effect; inconclusive = small, poorly fitted or top-dose-only effect, or another doubt; inactive = no such curve, though single readings can be large; an effect the other way counts as inactive or inconclusive.

SMILES	PINK1 expr mod	SW480 rerep	MCF10A rerep	12-LOX inh	KB-V1 cytotox	KB-3-1 tox
COc1cc(/C=C2/C(=O)NN(c3cccc(F)c3)C2=O)ccc1OC(=O)c1ccco1	0	?	?	44.7µM	?	?
O=C1CC(N2CCSCC2)C(=O)N1c1cccc(Cl)c1 (stereo unspecified)	0	?	0.82µM	0	?	0
Cc1nc(N2CCN(C(=O)c3ccco3)CC2)c2c3c(sc2n1)CCC3	0	0	0	?	8.2µM	?
CC1CCCN(C(=O)c2ccc3ncsc3c2)C1 (stereo unspecified)	0	3.7µM	0	0	0	0
Cc1cc(C)c(C(=O)CSc2nnnn2C)cc1C	-	-	-	0	-	-
CCCc1ccc(S(=O)(=O)N2CCN(C(=O)NCC3CN(CC(C)C)CCO3)CC2)cc1 (stereo unspecified)	-	-	-	0	-	-
COc1ccccc1N1CCN(C2CCCN(Cc3ccc(Cl)cc3)C2)CC1 (stereo unspecified)	0	?	0	0	?	0
CC1=C(C(=O)Nc2ccccc2)C(c2ccc(Br)cc2)N2C(=O)CSC2=N1 (stereo unspecified)	-	-	-	0	-	-
CC1=NN2C(=N)/C(=C\c3ccc(SCc4ccccc4)o3)C(=O)N=C2S1	0	0	?	40µM	0	?
O=C(N/N=C/c1ccccc1O)C1CC(=O)N(c2ccc(Cl)cc2)C1 (stereo unspecified)	0	5.8µM	?	0	0	?
O=C(Nc1ccc(S(=O)(=O)Nc2cnc3ccccc3n2)cc1)c1ccc(F)cc1	0	7.3µM	0	?	0	0
CCOC1=C2CN(S(=O)(=O)c3ccc(C)cc3)C(c3ccc(C)cc3)CC2N(S(=O)(=O)c2ccc(C)cc2)C(c2ccccc2)C1 (stereo unspecified)	-	-	-	0	?	3.3µM
O[C@H]1C[C@H](c2ccccc2)N(Cc2cccs2)C[C@@H]1n1cc(-c2ccc(F)cc2)nn1	0	-	-	35.5µM	?	?
CCn1cnnc1CC1CCN(C(=O)c2cc(-c3ccc(C)c(C)c3)nc3ccccc23)CC1	-	-	-	0	-	-
c1ccc(-c2nc(-c3ccccn3)no2)cc1	0	0	?	0	16µM	9.2µM
CNC(=S)N/N=C/c1cc(C)ccc1C	0	0	0	?	0	0
COc1ccc(-c2coc3cc(OC(=O)C(C)C)ccc3c2=O)cc1	-	-	-	0	-	-
O=C(Nc1ncn[nH]1)c1ccc(Cl)c(S(=O)(=O)N2CCCCC2)c1	-	-	-	0	-	-
COc1cccc2c1C(=O)C=C(C)C2=O	0	?	23µM	?	?	?
O=C(Nc1c(F)cccc1F)N1CCOc2ccc(CN3CCc4ccccc4C3)cc2C1	-	-	-	0	-	-
COCc1nc(-c2ccc(OC3CN(Cc4ccsc4)C3)cc2)no1	-	-	-	0	-	-
COC[C@@H]1CN(S(=O)(=O)c2cccc(C)c2)C[C@H]1c1nc(C)no1	-	-	-	44.7µM	-	-
CCOC(=O)C1=NN(c2ccccc2)C2=NC(C)=C(C(=O)OC)C(c3ccc(C)cc3)N12 (stereo unspecified)	0	0	0	0	15µM	0
CCc1nc2sc(C(C)=O)c(N)c2c2c1CCCC2	0	14.6µM	2.91µM	?	?	0
O=C(Cc1ccc(Br)cc1)N(Cc1nnc(-c2ccccc2Cl)o1)C1CC1	-	-	-	0	-	-
SMILES	PINK1 expr mod	SW480 rerep	MCF10A rerep	12-LOX inh	KB-V1 cytotox	KB-3-1 tox
O=C(C(Sc1nncn1-c1ccccc1)c1ccccc1)N1CCOCC1 (stereo unspecified)	-	-	-	0	-	-
COc1ccc(CCNC(=O)c2c([S-])n(-c3ccc(C)cc3)c3cccc[n+]23)cc1	0	?	0	35.5µM	0	11.6µM
CCOc1ccccc1NC(=O)CCCc1nc2ccccc2c(=O)[nH]1	0	0	0	0	18µM	0
Cc1ccc(S(=O)(=O)NC(=O)C2(C)CCN2C(=O)c2cccc(F)c2)cc1 (stereo unspecified)	0	-	-	35.5µM	0	0
O=C1c2c(-c3ccc(Br)cc3)noc2CCN1Cc1cn(C2CCCC2)nn1	-	-	-	0	21µM	?
O=C(Nc1ccc(Br)cc1Cl)c1cnccn1	0	0	0	31.6µM	?	0
O=C(N1CCOc2ccc(CN3CCc4ccccc4C3)cc2C1)C1(c2ccccc2)CC1	-	-	-	0	-	-
Cc1ccc(C)c(N2CCN(C(=O)C3CCCN(S(=O)(=O)c4c(C)noc4C)C3)CC2)c1 (stereo unspecified)	0	0	0	0	0	?
COC(=O)c1ccc2nc(-c3ccc(C)cc3)c(Cc3ccsc3)n2c1	0	-	-	40µM	?	?
CC(C)(C)c1ccc(O)c(NC(=O)c2cc(F)cc(F)c2)c1	-	-	-	0	-	-
COc1cc(/C=N/NC(=O)c2c(-c3c(Cl)cccc3Cl)noc2C)ccc1OCC(N)=O	0	0	0	0	?	0
Cc1cc(S(=O)(=O)NCC(C)C)ccc1OCC(=O)NCC1CCCO1 (stereo unspecified)	0	?	0	0	21µM	0
CCOC(=O)CC1(NC(=O)N2CCCC2c2cccs2)CCCCC1 (stereo unspecified)	-	-	-	0	-	-
COc1cccc(NC(=O)CSc2nc3ccccc3cc2Cc2ccccc2)c1	0	0	0	0	0	0
O=C(Nc1ccc2oc(-c3ccc(F)cc3)cc(=O)c2c1)c1ccco1	-	-	-	0	-	-
COc1ccc2c(CN(C)c3ccccc3)cc(=O)oc2c1	0	0	0	?	18.4µM	0
COc1ccccc1-c1noc2c1C(=O)N(Cc1cn(C3CCCC3)nn1)CC2	0	-	-	0	0	0
CC(C)NC(=O)CN1CCN(C(=O)c2cc(-c3ccccn3)nc3ccccc23)CC1	-	-	-	0	-	-
CCNC(=S)N/N=C/c1cn(Cc2ccc(F)cc2)c2ccccc12	0	0	?	39.8µM	?	0
CCC(=O)OC1(C)C(=O)C2=COC(c3ccc(OC)cc3)=CC2=C(Br)C1=O (stereo unspecified)	0	0	?	50µM	0	0
COc1ccc(-c2nc(CSCC(=O)N3CCN(Cc4ccc5c(c4)OCO5)CC3)c(C)o2)cc1	-	-	-	0	-	-
Cc1nc([N+](=O)[O-])c(Br)n1CC(=O)c1cccc([N+](=O)[O-])c1	0	?	21µM	?	0	0
CCCCC(CC)Cn1c(N)c(C#N)c2nc3ccccc3nc21 (stereo unspecified)	-	9.2µM	0	?	0	0
CCCc1nc2ccccc2c(C(=O)OCC(=O)NC(C)(C)C)c1CC	-	-	-	0	-	-
O=CNc1ccc2c(c1)Cc1cc([N+](=O)[O-])ccc1-2	0	3.3µM	?	0	?	2.3µM
O=C(Nc1ccnn1Cc1ccccc1Cl)c1n[nH]c(=O)c2ccccc12	-	-	-	0	-	-
COc1ccc(CNC(=O)C2Cc3c(-c4ccccc4)ccnc3O2)cc1OC (stereo unspecified)	0	-	-	0	?	0
NC(=O)c1ccsc1NC(=O)CSc1n[nH]c(N)n1	0	0	0	0	0	0
Cc1cc(NC(=O)c2c(-c3ccccc3Cl)noc2C)no1	0	0	0	0	13µM	0
